The results in this text go back to publication PMC4336329 (PLoS ONE, 2015).

The campaign covered roughly 310,000 compounds. About 14,000 (4.5%) showed an effect of 50% or more. The effect is printed as a negative number. The full list was thinned out, with strong results kept by preference.
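Note: peak tail current of the secondary pulse compared with the same well before compound.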

For this assay, the target named is human ether-à-go-go-related gene (hERG) potassium channel (human, UniProt Q12809). The assay can be described thus: primary screen, population patch clamp on CHO cells stably expressing hERG; higher = less effect of the substance.
Chain of human ether-à-go-go-related gene (hERG) potassium channel (Q12809 whole entry, looked up): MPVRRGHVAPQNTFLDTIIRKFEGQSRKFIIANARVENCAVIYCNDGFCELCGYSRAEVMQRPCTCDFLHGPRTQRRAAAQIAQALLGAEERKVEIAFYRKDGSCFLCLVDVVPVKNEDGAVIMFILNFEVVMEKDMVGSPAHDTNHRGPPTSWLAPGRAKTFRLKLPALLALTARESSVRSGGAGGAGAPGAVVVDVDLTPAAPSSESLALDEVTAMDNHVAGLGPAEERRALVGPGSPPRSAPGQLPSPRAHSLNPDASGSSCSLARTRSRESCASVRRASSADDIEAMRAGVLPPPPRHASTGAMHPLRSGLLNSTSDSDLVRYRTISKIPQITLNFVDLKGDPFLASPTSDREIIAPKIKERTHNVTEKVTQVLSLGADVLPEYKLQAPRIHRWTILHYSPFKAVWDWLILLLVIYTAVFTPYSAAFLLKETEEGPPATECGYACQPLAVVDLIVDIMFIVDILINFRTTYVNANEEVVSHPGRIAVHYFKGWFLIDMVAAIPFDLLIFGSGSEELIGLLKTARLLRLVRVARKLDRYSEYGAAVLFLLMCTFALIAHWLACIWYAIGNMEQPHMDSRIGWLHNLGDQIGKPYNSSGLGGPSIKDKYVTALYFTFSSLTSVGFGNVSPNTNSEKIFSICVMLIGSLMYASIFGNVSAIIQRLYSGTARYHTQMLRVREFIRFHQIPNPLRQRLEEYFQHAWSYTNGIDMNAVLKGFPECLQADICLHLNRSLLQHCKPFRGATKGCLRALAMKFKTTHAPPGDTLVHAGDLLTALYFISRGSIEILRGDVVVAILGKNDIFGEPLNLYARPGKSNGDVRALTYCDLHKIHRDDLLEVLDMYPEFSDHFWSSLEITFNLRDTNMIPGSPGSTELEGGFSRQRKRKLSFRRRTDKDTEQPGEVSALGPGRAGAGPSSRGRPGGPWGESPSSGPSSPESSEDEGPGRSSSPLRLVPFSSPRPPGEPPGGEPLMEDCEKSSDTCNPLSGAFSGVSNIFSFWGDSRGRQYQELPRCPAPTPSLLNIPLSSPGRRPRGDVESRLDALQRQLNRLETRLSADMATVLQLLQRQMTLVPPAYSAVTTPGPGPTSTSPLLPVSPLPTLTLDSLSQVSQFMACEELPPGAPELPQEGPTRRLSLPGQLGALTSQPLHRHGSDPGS
As for `CC(C)CN1CCC(C(=O)NCC2CCCO2)CC1.O=C(O)C(=O)O` (stereo not drawn), the “hERG current change (%, negative = inhibition) at 10uM” value is -3.21%.
Take `O=C(O)c1ccccc1C(=O)NC1CCN(c2nccc(C(F)(F)F)n2)CC1`: the “hERG current change (%, negative = inhibition) at 10uM” value came to 9.16%.
Then `Cc1cc(C)c(S(=O)(=O)Nc2ccc(OCC(=O)O)cc2)c(C)c1`, with 6.93%; and `N#CCC(=O)Nc1ccc(C(=O)OCC(=O)c2ccc3c(c2)OCCO3)cc1`, with 10.5%.
The figure for `CSc1nc2sccc2c(=O)[nH]1` is 32.8%; for `CCc1cccc(CC)c1NC(=O)c1cccc(S(=O)(=O)N2CCN(C)CC2)c1` it is -4.14%; for `CCn1c(SCC(N)=O)nc2sc3c(c2c1=O)CCCC3` it is 1.24%.
Turning to `Cc1cc(=O)oc2cc(OCC(O)CN3CCc4ccccc4C3)ccc12` (stereo not drawn), the “hERG current change (%, negative = inhibition) at 10uM” value is given as -31.7%.
The figure for `O=C(CSc1nc2c(cnn2-c2cccc(Cl)c2)c(=O)[nH]1)NCCC1=CCCCC1` is -16.7%.
The figure for `Cc1nc(NCCc2ccc(S(N)(=O)=O)cc2)c2c(C)c(C)sc2n1` is 4.01%.
As to `CN(C(=O)COC(=O)c1cc(F)c(F)cc1Cl)c1ccccc1`, the “hERG current change (%, negative = inhibition) at 10uM” value was 0.987%.
`CN1CCN(S(=O)(=O)c2ccc(NC(=O)c3cccs3)cc2)CC1`: the “hERG current change (%, negative = inhibition) at 10uM” value is -11.3%.
Take `CC1CCCN(CCOCCOc2ccc(Br)cc2Cl)C1.O=C(O)C(=O)O` (stereo not drawn): the “hERG current change (%, negative = inhibition) at 10uM” value is -71%.
Then `CC(C)CNC(=O)C(=O)NC1CCCC1`, with 11.7%; and `Cc1cccc(C2(c3cccc(C)c3)CC2C(=O)NCC2CCCO2)c1` (stereo not drawn), with -6.94%; and `COc1nnc(-c2ccc(C)c(S(N)(=O)=O)c2)c2ccccc12`, with 4.8%.
For the compound `COc1ccc(NC(=O)[C@@H]2CCCN2C(=O)[C@@H]2Cc3ccccc3CN2C(=O)OC(C)(C)C)cc1`, the “hERG current change (%, negative = inhibition) at 10uM” value is recorded as 14.8%.
Then `O=C(CCC1CCN(C(=O)c2ccco2)CC1)NCc1ccc(F)cc1`, with -72.6%; and `C=CCn1c(=O)c2c(nc3n2CCCN3CCc2ccccc2)n(C)c1=O`, with -19.8%; and `O=C(CN1CCOCC1)NCC(=O)Nc1ccc(Br)cc1C(=O)c1ccccc1`, with -37.1%.
For the compound `COc1ccc(/C=C(\NC(=O)c2ccc(C)cc2)C(=O)NCC2CCCO2)cc1` (stereo not drawn), the “hERG current change (%, negative = inhibition) at 10uM” value is recorded as -8.44%.
With `COc1ccc(-c2c[n+]3c4n2CCCCC4=C(c2ccccc2)C3)cc1.[Br-]`, the “hERG current change (%, negative = inhibition) at 10uM” value is listed as -75.1%.
The figure for `COCc1cc(CN2CCN(Cc3ccsc3)C(CCO)C2)ccc1OC` (stereo not drawn) is -82.9%.
Then `COc1ccc(/C=N\NC(=O)CNC(=O)C2COc3ccccc3O2)cc1[N+](=O)[O-]` (stereo not drawn), with -73.8%; and `CCOc1ccc(NC(c2ccccn2)c2oc(CO)cc(=O)c2O)cc1` (stereo not drawn), with 5.43%; and `CCC(=O)NCc1ccc2[nH]c(C)cc2c1`, with 37%.
Take `CCN(CC)c1ccc(C(=O)OCC(=O)Nc2cccc(S(=O)(=O)NC3=NCCCCC3)c2)cc1`: the “hERG current change (%, negative = inhibition) at 10uM” value was 7.02%.
Consider `O=C(c1cccc(-c2ccc(O)cc2)c1)N1CCN(c2ccc(F)cc2)CC1`, for which the “hERG current change (%, negative = inhibition) at 10uM” value is given as 23.3%.
Turning to `CC(=O)N1CCN(CC(=O)Nc2ccccc2C(=O)NCc2ccc(C)cc2)CC1`, the “hERG current change (%, negative = inhibition) at 10uM” value was -25.4%.
For `CN(C(=S)NC(=O)/C=C/c1ccc(F)cc1)C1CCCCC1`, the “hERG current change (%, negative = inhibition) at 10uM” value is 4.54%.
As for `CCOC(=O)c1cnc2ccc(C(=O)OC)cc2c1Nc1ccc(C(=O)O)cc1.Cl`, the “hERG current change (%, negative = inhibition) at 10uM” value is reported as 5.66%.
Then `CCNS(=O)(=O)c1cc(-c2nnc(OC)c3ccccc23)ccc1C`, with -37.3%; and `CC(C)(C)n1nc2c(c1NC(=O)c1ccc(F)c(F)c1)CS(=O)(=O)C2`, with 3.79%; and `CCn1c(SCC(=O)N2CCN(c3ccccc3)CC2)nnc1-c1c[nH]c2ccccc12`, with -53.6%.
The figure for `Cc1ccc(S(=O)(=O)N(C)CC(=O)O/N=C(\N)c2ccc([N+](=O)[O-])cc2)cc1` is -45.9%; for `CCOC(=O)N1CCN(C(=O)c2ccc3nc(-c4ccccc4)c(-c4ccccc4)nc3c2)CC1` it is -54.6%; for `Cc1ccc2nc3c(c(N)c2c1)CCN3c1ccccc1.O=C(O)C(=O)O` it is -35.4%.
The figure for `Cc1ccccc1C(=O)c1cccn1CC(=O)NCCN1CCN(c2cccc(C)c2C)CC1` is -69.5%; for `COc1ccc(C(=O)N/N=C\C(C)=C\c2ccccc2)cc1OC` it is -61.4%.
With `CC1CCCN(CC(=O)Nc2cccc([N+](=O)[O-])c2)C1` (stereo not drawn), the “hERG current change (%, negative = inhibition) at 10uM” value is -16.7%.
With `Cc1[nH]n(-c2ccccc2)c(=O)c1C=Nc1cnc2ccccc2c1`, the “hERG current change (%, negative = inhibition) at 10uM” value came out at -8.67%.
The figure for `Cc1cccc2nc(CSc3nnnn3-c3ccccc3)cn12` is -41.5%; for `Cc1nc2ccc(NC(=O)Cc3cccc(F)c3)cc2s1` it is 2.56%.
Turning to `CCOCCCN1CN(Cc2ccco2)CNC1=S`, the “hERG current change (%, negative = inhibition) at 10uM” value is 7.86%.
As for `COc1ccc(/C=N/NC(=O)CSc2ccccn2)cc1OC`, the “hERG current change (%, negative = inhibition) at 10uM” value is given as 2.42%.
Then `Cn1c(=O)c2c(nc(N3CCCC3)n2C)n(C)c1=O`, with 10%; and `COc1ccc(/C=c2\sc3nc(=O)c(C)nn3c2=O)c(OC)c1`, with 23%; and `CCN1CCCC1CN(Cc1cc2cc(C)cc(C)c2[nH]c1=O)C(=O)Nc1ccccc1OC` (stereo not drawn), with -61.4%.
On to `Cc1cc(F)ccc1S(=O)(=O)Nc1ccccc1C(=O)Nc1ccccc1-c1nc2ccccc2[nH]1`, for which the “hERG current change (%, negative = inhibition) at 10uM” value was found to be 4.92%.
Then `Cc1cnc(NC(=O)CSC(=S)N2CCOCC2)s1`, with 15.4%.
`O=C(COC(=O)C1(c2ccc(F)cc2)CCCC1)NCc1ccco1`: the “hERG current change (%, negative = inhibition) at 10uM” value is given as -2.02%.
Regarding `CCOc1cc2c(cc1OCC)-n1cccc1C(c1ccc(OC)c(OC)c1)NC2.Cl` (stereo not drawn), the “hERG current change (%, negative = inhibition) at 10uM” value is -30.2%.
The figure for `CSc1ccc(/C=C(/NC(=O)c2ccc(C)cc2)C(=O)Nc2cccc(F)c2)cc1` is 6.66%; for `NS(=O)(=O)c1cccnc1Nc1c(Cl)cccc1Cl` it is 10.6%; for `Cc1ccccc1N/N=C/c1sc(=O)n(Cc2cccc(C(=O)O)c2)c1Cl` it is 38.9%.
The figure for `Cc1cccc(NC(=S)N(CCN2CCOCC2)Cc2ccccc2F)c1` is -25%; for `O=C(CN1CCOCC1)Nc1cc(Cl)ccc1Cl` it is -32.5%; for `Cc1ccc(N)cc1CN1CCCC1=O` it is 2.15%.
In the case of `COCCn1c(SCC(=O)Nc2ccccc2OC)nc2ccccc2c1=O`, the “hERG current change (%, negative = inhibition) at 10uM” value was determined as -40.1%.
Then `Cc1ccc(C(=O)c2c3ccc([N+](=O)[O-])cc3[n+]([O-])n2CCC(N)=O)cc1`, with -32.6%; and `CCCCn1c(O)c(C=NCCN2CCCCC2)c(=O)[nH]c1=O`, with -2.31%.
Then `O=C1CN(C(=O)C2CC2)c2ccccc2N1`, with -15.8%; and `CCN(CC)CCn1c2c(c(SCC(=O)Nc3nc4ccc(C)cc4s3)nc1=O)CCC2`, with -30.4%; and `CCOc1cccc(/C=N/N2C(=O)CSC2=S)c1O`, with 24.2%.
Then `Nc1ccc(C(=O)N2CCCC2)cc1CS(=O)(=O)c1ccc(Cl)cc1`, with -4.18%.
Regarding `Cc1cc(C)c(C)c(OCC(O)CN2CCN(c3ccccn3)CC2)c1.Cl` (stereo not drawn), the “hERG current change (%, negative = inhibition) at 10uM” value is given as -54.4%.
Turning to `Cc1ccc(C)c(NS(=O)(=O)c2ccc3c(c2)NC(=O)CCS3)c1`, the “hERG current change (%, negative = inhibition) at 10uM” value is -15%.
Then `CCOC(=O)c1cnc2ccc(C)cc2c1NCCO`, with -66.4%.
In the case of `Cc1c(C(=O)NC(C)c2ccc(-n3ccnc3)cc2)cccc1[N+](=O)[O-]` (stereo not drawn), the “hERG current change (%, negative = inhibition) at 10uM” value is recorded as -74.1%.
Then `Cc1ccc(-c2c[n+](CC(=O)Nc3nc(-c4ccccc4)cs3)c3n2CCC3)cc1.[Cl-]`, with -54.9%; and `Nc1ccncc1`, with 5%.
Turning to `COc1cc(CN2CCN(C(=O)Cc3ccccc3)CC2)cc(OC)c1OC.O=C(O)C(=O)O`, the “hERG current change (%, negative = inhibition) at 10uM” value came to -0.522%.
Take `O=C(Nc1nccs1)c1cc2c(s1)-c1ccccc1OC2`: the “hERG current change (%, negative = inhibition) at 10uM” value was 16.2%.
Turning to `COc1ccc(C(C)=O)cc1CN1C(=O)C(C)N(c2ccc(C)cc2)C1=O` (stereo not drawn), the “hERG current change (%, negative = inhibition) at 10uM” value is listed as -25.4%.
Take `N/C(Cc1ccc([N+](=O)[O-])cc1)=N\OC(=O)c1ccc(Br)cc1`: the “hERG current change (%, negative = inhibition) at 10uM” value was -41.5%.
Then `C=CCn1c(=O)c2ccccc2n2c(SCC(=O)Nc3sc(C)c(CC)c3C(=O)OCC)nnc12`, with 6.96%; and `CC(=O)O[C@H]1CC[C@@]2(C)[C@@H](CC[C@@H]3[C@@H]2CC[C@]2(C)[C@@H](C(C)(C)O)C[C@@H]32)C1`, with 9.09%; and `CC1CCCN(CCOCCSc2ccccc2)C1.O=C(O)C(=O)O` (stereo not drawn), with -34.5%.
The figure for `CC1CN(CCCCOc2cccc(Oc3ccccc3)c2)CC(C)O1.O=C(O)C(=O)O` (stereo not drawn) is -35.9%; for `CC(C)=CCN1CCN(Cc2cccn2-c2ncccn2)CC1CCO` (stereo not drawn) it is -39.6%; for `COCCNC(=O)c1csc(Nc2cccc3ccccc23)n1` it is -35.9%.
Take `CCCn1c(C(CO)Nc2nc(C)cs2)nc2ccccc21` (stereo not drawn): the “hERG current change (%, negative = inhibition) at 10uM” value came out at -5.83%.
As to `CCN(CC)C(=O)C1CCN(Cc2ccc(Br)cc2)CC1.O=C(O)C(=O)O`, the “hERG current change (%, negative = inhibition) at 10uM” value is -51.4%.
Then `CC(C)(C)c1cc(NC(=O)C2CCCO2)no1` (stereo not drawn), with 11.6%; and `COc1cccc(/C=C/C(=O)Nc2ccc3[nH]c(=O)[nH]c3c2)c1`, with 7.9%.
The figure for `O=C(c1ccc2c(=O)n(Cc3ccccc3Cl)c(=S)[nH]c2c1)N1CCCC1` is 4.9%; for `O=C(N/N=C/c1ccco1)c1ccccc1OCc1ccc(Br)cc1` it is -8.69%.
